Inhibition data for 24 compounds are collected here from PubChem BioAssay AID689 (Sanford-Burnham Center for Chemical Genomics, 2007).

Molecules are shown by their SMILES. In all, about 62,000 compounds went through this assay and about 80 (0.1%) were called active. Not all results are given here. Potency and affinity values are given separately. Unmarked numbers belong to inactive results. No rule for the calls is given here.

The term inhibition denotes the change of the read-out against control, counted positive when it falls.

Sequence of Ephrin type-A receptor 4 (Mus musculus) (Q03137 whole entry, looked up): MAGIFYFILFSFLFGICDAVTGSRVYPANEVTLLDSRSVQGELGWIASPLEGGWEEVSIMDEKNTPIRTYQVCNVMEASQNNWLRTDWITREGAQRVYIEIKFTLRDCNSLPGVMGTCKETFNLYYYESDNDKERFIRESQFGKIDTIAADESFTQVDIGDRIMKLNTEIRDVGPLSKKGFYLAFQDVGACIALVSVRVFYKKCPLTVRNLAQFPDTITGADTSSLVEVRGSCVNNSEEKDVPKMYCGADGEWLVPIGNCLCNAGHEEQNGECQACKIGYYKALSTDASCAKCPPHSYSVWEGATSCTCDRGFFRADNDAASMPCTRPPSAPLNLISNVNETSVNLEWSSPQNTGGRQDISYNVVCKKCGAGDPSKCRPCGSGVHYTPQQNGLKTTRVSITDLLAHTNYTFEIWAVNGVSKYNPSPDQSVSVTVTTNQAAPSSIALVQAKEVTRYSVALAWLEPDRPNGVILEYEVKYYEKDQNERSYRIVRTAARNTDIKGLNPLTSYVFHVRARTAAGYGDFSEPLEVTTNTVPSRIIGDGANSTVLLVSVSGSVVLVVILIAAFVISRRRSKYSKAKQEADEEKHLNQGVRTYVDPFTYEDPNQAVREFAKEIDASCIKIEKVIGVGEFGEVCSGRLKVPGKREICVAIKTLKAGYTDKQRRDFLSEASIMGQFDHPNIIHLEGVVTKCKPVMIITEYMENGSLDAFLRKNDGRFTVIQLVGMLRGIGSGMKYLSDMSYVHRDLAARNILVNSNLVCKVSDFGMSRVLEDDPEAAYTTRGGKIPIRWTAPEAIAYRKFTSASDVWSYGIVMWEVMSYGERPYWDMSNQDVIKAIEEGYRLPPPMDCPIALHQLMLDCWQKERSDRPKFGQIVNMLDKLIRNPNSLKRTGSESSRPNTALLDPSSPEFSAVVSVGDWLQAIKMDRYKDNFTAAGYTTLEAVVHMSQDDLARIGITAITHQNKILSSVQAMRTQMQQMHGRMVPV

The experiment concerns the target Ephrin type-A receptor 4 (Mus musculus) (UniProt Q03137). The experiment can be described thus: EphA4 ligand-binding antagonists – biochemical, colorimetric, mouse EphA4, primary screen (AID 689). The conditions noted are these: EphA4-AP binding to KYL peptide, pNPP A405, at 10 µM, hits give high values.
Consider `Oc1c(/C=N/c2ncn[nH]2)ccc2ccccc12`, for which the inhibition is -0.6%.
As to `O=c1oc2ccccc2c(O)c1/C=N/c1ccccn1`, the inhibition is -4.8%.
As to `Cc1ccc(CNC(=O)C2CCCCC2C(=O)O)cc1` (centres undefined), the inhibition is -8.9%.
`COc1cc(C(=O)Nc2c(-c3ccccc3)c3cc(Br)ccc3[nH]c2=O)cc(OC)c1OC`: the inhibition was -0.5% [this sample at 5 µg/mL].
Consider `COc1ccc(OC)c(NC(=O)Cn2c(-c3ccc(Cl)cc3)noc2=O)c1`, for which the inhibition was -3.5%.
For the compound `CCCC(=O)N1CCN(c2ccc(NC(=O)c3ccccc3)cc2)CC1`, the inhibition is -0.5%.
The figure for `COc1ccc(NC(=O)CN2C(=O)C(C)Oc3ccccc32)cc1` (centres undefined) is -3%; for `O=CNCCCc1nc2ccccc2n1Cc1ccccc1` it is 7.7%.
For `CCn1c2ccccc2c2nc3cc(S(=O)(=O)N4CCOCC4)ccc3nc21`, the inhibition is 32.3%.
Consider `O=[N+]([O-])c1cccc(S(=O)(=O)N2CCOCC2)c1`, for which the inhibition is 2.9% [this sample at 5 µg/mL].
For `O=C(NCc1ccccc1)c1cccc(NC(=O)c2ccco2)c1` the value was -2.1%.
For `COc1ccc(CCNC(=O)c2ccc3nc(-c4ccco4)c(-c4ccco4)nc3c2)cc1OC` the value was 24.1%; for `O=C(NCc1ccccc1)c1ccc2nccnc2c1`, -12.5%.
For `O=C(NC1CCCC1)c1ccc2nc(-c3ccco3)c(-c3ccco3)nc2c1`, the inhibition was 18.8%.
For `CCOC(=O)N1CCC(NC(=O)c2cc(C)c3c(C)nn(-c4ccccc4)c3n2)CC1` the value was -3.2%; for `COc1c(Cl)cc(C(=O)Nc2cccc3ccccc23)cc1Cl`, -13.9% [this sample at 5 µg/mL].
The figure for `CCc1nc(SCc2nc3ccccc3[nH]2)c2oc3ccccc3c2n1` is 12.7%; for `Cc1sc(NC(=O)CN(C)C2CCCCC2)nc1-c1ccc2c(c1)CCN2S(=O)(=O)c1ccccc1` it is -7%.
On to `O=C(Cc1ccc(F)cc1)Nc1ccccc1Br`, for which the inhibition is -10% [this sample at 5 µg/mL].
Consider `CCOC(=O)c1c(C)oc2ccc(OC(=O)c3ccccc3OC)cc12`, for which the inhibition was -1% [this sample at 5 µg/mL].
Regarding `CCOC(=O)c1cc(OC(=O)c2ccccc2)n(-c2ccccc2)n1`, the inhibition is 0.3%.
`Cc1onc(-c2ccccc2Cl)c1C(=O)Nc1ccccc1N1CCOCC1`: the inhibition is 4%.
For `Cc1nn(-c2ccc(Cl)cc2)c2sc(C(=O)N3CCN(C(=O)c4ccco4)CC3)cc12` the value was -24.1%.
Take `CCCCc1nnc(SCc2ccc(OCC)cc2)n1N`: the inhibition is -2.2%.
